PGC1a acetyl inh – PGC1a acetylation modulation, inhibitor mode; U2OS PGC1a acetylation, AlphaScreen anti-acetyl-lysine; with virally co-expressed GCN5 acetyltransferase; inhibition, % at 15.6 µM; actives 0.17% (n = 350,000);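 active means every replicate shows inhibition of at least 40%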;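 further: 0% = neutral control wells and 100% = positive control wells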
Env fusion inh – blocks HIV Env-driven cell-cell fusion. HeLa-JRFL Env/CEM21 cell fusion, luciferase. inhibition, % at 12.3 µM. actives 1.1% (n = 360,000). AID 651610;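 active means mean replicate inhibition score of at least 50 and every replicate individually at or above 50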;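 further: 0% = plate neutral controls and 100% = maraviroc near 300 nM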
PAX8 reporter – lowers PAX8-driven luciferase in RMG-I cells. RMG-I TPO-luciferase reporter, SteadyGlo, 24 h. inhibition, % at 12.6 µM. actives 1.2% (n = 360,000);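 active means mean replicate inhibition at least 60% with every replicate also reaching 60%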;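 further: luciferase light reporting Pax8 driven TPO promoter activity; plate controls were median of neutral control wells for no effect and mitoxantrone controls for full effect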
EWS-Fli block – EWS/Fli transcriptional activity inhibition; A673 NR0B1-luciferase reporter, viability-normalised; inhibition, % at 12.6 µM; actives 0.67% (n = 350,000);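 active means mean inhibition of at least 50% after viability correction, with every replicate also passing that limit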;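 further: firefly luciferase signal divided by Alamar Blue viability fluorescence both relative to DMSO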
F508del corr – CFTR F508del correction in bronchial cells | activity (quench increase), % at 7.58 µM | CFBE cells, YFP halide quenching; stimulated with forskolin plus potentiator P3; % fluorescence drop versus neutral controls | actives 0.36% (n = 350,000);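 active means mean added fluorescence quench of at least 8% versus neutral control, with both replicates also reaching 8%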;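 further: cells transiently co-express mutant CFTR-F508del with the halide-sensitive YFP; corrector assay measuring rescue of mutant channel to the surface after 24 h compound exposure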
INS-1E GSIS act – GLuc luminescence reporter in INS-1E cells, primary screen for activators of glucose-dependent secretion of insulin; INS-1E GLuc reporter insulin secretion, 2-3 h; activation, % at 16.6 µM; actives 0.61% (n = 370,000); AID 743287;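 active means lowest replicate activation of at least 40%, so every replicate reaches that level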;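 further: 0% = median of neutral control wells and 100% = median of IBMX positive control wells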
* marks the source's active call; other numbers are inactive results; ? = inconclusive; . = no result given; [ ] = remark or other dose. Compounds with a hit are over-represented: about 2.7% of the library has one in this group of screens.

SMILES | PGC1a acetyl inh | Env fusion inh | PAX8 reporter | EWS-Fli block | F508del corr | INS-1E GSIS act
CC(=O)C1=C(C)NC2=C(C(=O)c3ccccc32)C1c1ccccc1 (configuration not stated) | -1 | 64* | 8 | 1 | 3 | 57
Cc1ccc(S(=O)(=O)Nc2ccc3c(c2)C(=O)N([C@@H](C)CO)C[C@@H](C)[C@@H](CN(C)Cc2ccc4c(c2)OCO4)OCCCC[C@H](C)O3)cc1 | . | -163[16.7 µM] | 72* | 3 | ? | -20
C[C@@H]1CN([C@H](C)CO)C(=O)c2cc(NC(=O)Nc3ccccc3)ccc2O[C@@H](C)CCCCO[C@@H]1CN(C)CC1CCCCC1 | -3 | -10[16.7 µM] | 97* | -4 | -1 | -27
CCC(=O)Nc1ccc2c(c1)C(=O)N(C)C[C@H](OC)[C@H](C)CN(C(=O)C1CC1)[C@H](C)CO2 | -13 | . | -8 | -8 | 0 | 3
CO[C@H]1CN(C)C(=O)c2ccc(NS(=O)(=O)C3CCCCC3)cc2OC[C@H](C)NC[C@@H]1C | 1 | . | -6 | -7 | 0 | -1
O=C(Nc1ccccc1)N1C[C@@H]2[C@H](c3ccccc31)[C@H](CO)N2C(=O)c1ccccc1F | -1 | . | -15 | -14 | 1 | -7
Cc1cc(OCC(=O)Nc2ccc(CN3CCCCC3)cc2)ccc1Cl | -9 | 1 | -4 | 5 | 1 | 12
C[C@@H]1CN([C@H](C)CO)C(=O)c2cccc(NC(=O)C3CCCCC3)c2O[C@H]1CN(C)Cc1ccccc1 | . | 74*[16.7 µM] | 9 | 7 | 0 | -2
C[C@@H]1CN([C@H](C)CO)C(=O)c2cc(NC(=O)Nc3ccc(C(F)(F)F)cc3)ccc2O[C@@H](C)CCCCO[C@H]1CN(C)C(=O)NC1CCCCC1 | 5 | -23[16.7 µM] | 96* | 17 | 6 | 1
COc1ccc(F)cc1-c1cc(NC=O)c2ncc(-c3cccc(C(=O)N(C)C)c3)n2c1 | . | 15 | 68* | 15 | 0 | -6
Cn1cc(-c2ccccc2C(N)=O)c(=O)c2cc(Cl)ccc21 | 2 | 6 | 35 | 14 | 0 | 7
C[C@H]1CCCCO[C@@H](CN(C)C(=O)Nc2ccccc2)[C@@H](C)CN([C@@H](C)CO)C(=O)c2cc(NC(=O)Nc3ccc(C(F)(F)F)cc3)ccc2O1 | -2 | . | 17 | -12 | 5 | 16
CCc1nc2c(OCc3ccccc3C)cccn2c1N(C)C(=O)c1ccco1 | 1 | -9 | -1 | 1 | 1 | 61*
COc1cc(NC(=O)c2cc3cccc(OC)c3o2)cc(C(=O)Nc2cccc(C(F)(F)F)c2)c1 | . | 15 | 92* | 29 | 0 | -2
O=C1c2cccnc2C(Nc2ccccc2)N1Cc1ccco1 (configuration not stated) | -1 | 2 | -10 | . | . | .
CCN(C[C@H]1N[C@@](C)(C(=O)OC)[C@H]2C(=O)N(Cc3ccccc3)C(=O)[C@@H]12)S(=O)(=O)c1ccc(OC)cc1 | . | ? | -3 | -2 | 3 | 3
O=C(c1ccccc1F)N1CCN(c2cccc(C(F)(F)F)c2)CC1 | -6 | -7 | . | . | . | .
C[C@@H]1CN([C@H](C)CO)C(=O)c2cc(NC(=O)Nc3ccc(C(F)(F)F)cc3)ccc2O[C@@H](C)CCCCO[C@@H]1CN(C)C(=O)c1ccccc1 | 18 | 16[16.7 µM] | 88* | -4 | 3 | 4
CCCN(C)C[C@H]1Oc2cc(C#Cc3cccc(F)c3)ccc2S(=O)(=O)N([C@H](C)CO)C[C@@H]1C | -14 | 2[16.7 µM] | . | 11 | -4 | -12
CCCCNC(=O)CSc1nc2ccc(C)cc2[nH]1 | 6 | 3 | -2 | 7 | 17* | 6
COc1ccc(OCc2cccc(C(=O)Nc3cc(C)on3)c2)cc1 | -4 | -43 | 96* | . | . | .
CCCNC(=O)C[C@@H]1CC[C@H]2[C@@H](COC[C@H](O)CN2Cc2ccc(Cl)c(Cl)c2)O1 | -7 | . | 0 | -12 | 5 | -6
CCc1nnc(NC(=O)Nc2ccc(Cl)cc2)s1 | . | -4 | -113 | -77 | -4 | 8
COc1ccc(S(=O)(=O)Nc2ccc3c(c2)CC(=O)N([C@H](C)CO)C[C@H](C)[C@H](CN(C)S(=O)(=O)c2c(C)noc2C)O3)cc1 | 8 | 57*[16.7 µM] | . | 10 | -1 | -2
COC(=O)C1CCCN1C(C(=O)NC1CCCCC1)c1ccc(Cl)cc1 (configuration not stated) | 1 | 66* | -40 | -8 | 3 | -4
SMILES | PGC1a acetyl inh | Env fusion inh | PAX8 reporter | EWS-Fli block | F508del corr | INS-1E GSIS act
O=[N+]([O-])c1ccc(S(=O)Cc2ccccc2)c([N+](=O)[O-])c1 (configuration not stated) | . | -165 | 121* | 36 | -3 | 117*
O=C1/C(=C\c2ccsc2)N2CCC1CC2 | . | 18 | 14 | 7 | 0 | 0
C[C@@H]1CN([C@H](C)CO)C(=O)c2cc(NC(=O)Cc3ccccc3)ccc2O[C@@H](C)CCCCO[C@H]1CN(C)Cc1ccc(Cl)c(Cl)c1 | . | 26[16.7 µM] | 97* | 9 | 6 | -22
CN1C=C/C(=C\c2cc[n+](C)c3ccccc23)c2ccccc21 | . | 46 | 97* | 74* | 1 | 3
C[C@@H]1CN([C@H](C)CO)C(=O)c2cc(C#Cc3ccncc3)cnc2O[C@@H]1CN(C)S(=O)(=O)c1ccccc1F | 4 | 60*[16.7 µM] | . | -5 | 2 | 10
CC(C)CC#Cc1ccc2c(c1)O[C@H](CN(C)S(=O)(=O)c1ccc(F)cc1)[C@@H](C)CN([C@@H](C)CO)S2(=O)=O | 5 | 33[16.7 µM] | 101* | 19 | 1 | -18
Cc1noc(C)c1NC(=O)N(C)C[C@@H]1Oc2ccc(NS(=O)(=O)c3c(C)noc3C)cc2CC(=O)N([C@@H](C)CO)C[C@H]1C | 3 | -3[16.7 µM] | -14 | 0 | -3 | 8
C[C@@H]1CCCCO[C@H](CN(C)S(=O)(=O)c2cccs2)[C@H](C)CN([C@H](C)CO)C(=O)c2cc(NS(C)(=O)=O)ccc2O1 | -2 | 7[16.7 µM] | 15 | -5 | -5 | -9
COc1cc2c(cc1OC)C(c1ccc(-c3cc(Cl)ccc3Cl)o1)=NCC2 | 10 | . | . | . | . | .
COc1ccc(S(=O)(=O)Nc2ccc3c(c2)C(=O)N([C@@H](C)CO)C[C@H](C)[C@@H](CN(C)Cc2ccc(C(F)(F)F)cc2)OCCCC[C@@H](C)O3)cc1 | -2 | 14[16.7 µM] | 110* | 32 | 1 | -23
O=C(C[C@H]1CC[C@@H]2[C@H](COC[C@H](O)CN2S(=O)(=O)c2cccc(Cl)c2)O1)Nc1ccccc1 | -7 | . | 0 | 7 | -2 | -23
C=CCN1C(=O)N(CC=C)c2cccc3cccc1c23 | 0 | 9 | 1 | -12 | -3 | -6
COc1ccc([Si](C)(C)[C@@H]2[C@@H](CCO)O[C@]3(C(=O)N(Cc4ccc(NC(C)=O)cc4)c4ccccc43)[C@H]2C)cc1 | 9 | ? | 107* | 7 | -5 | .
COC(=O)[C@H]1[C@H](CO)[C@H]2Cn3c(ccc(C4=CCCCC4)c3=O)[C@H]2N1CCC(F)(F)F | . | . | . | -4 | . | -4
C[C@@H]1CN([C@@H](C)CO)C(=O)c2cccc(NS(=O)(=O)c3ccccc3)c2O[C@H]1CN(C)Cc1ccc(Cl)c(Cl)c1 | -10 | -8[16.7 µM] | -9 | -4 | 0 | -39
C[C@@H]1CN([C@@H](C)CO)C(=O)Cc2cc(NS(=O)(=O)c3ccc(Cl)cc3)ccc2O[C@H]1CN(C)S(=O)(=O)c1cn(C)cn1 | 10 | -10[16.7 µM] | . | -3 | 0 | -2
CCCCCCCCN1C(=O)[C@H](CC(=O)N2CCCCC2)C[C@@]2(C(=O)OC)CC(C)(C)CC=C12 | . | 28 | 2 | -7 | -1 | 81*
C=CCOC(=O)[C@@]12O[C@]3(COC[C@H](c4ccccc4)N3C1=O)[C@@H]1C(=O)N(c3ccccc3)C(=O)[C@@H]12 | 17 | 21[16.7 µM] | -14 | -10 | 0 | .
C[C@@H]1CCCCO[C@@H](CN(C)C(=O)NC2CCCCC2)[C@H](C)CN([C@@H](C)CO)C(=O)c2cc(NC(=O)C3CCCCC3)ccc2O1 | -5 | -22[16.7 µM] | 9 | 7 | -5 | -12
CC(=O)c1c(O)cc2c3c1OC(C)(C)C1CCC(C)(CC31)O2 (configuration not stated) | 5 | 69* | -2 | -3 | 0 | 5

Screens (PubChem)
